Several values for one entry are separate records, joined by “and”; a condition that tells them apart may be missing. Identical values can stand only once. Inconclusive results are not listed. Where a call stands in place of a potency, no number is given. Some structures have more than one record in an assay (separate samples or runs), and their calls can disagree. Activity calls are given as the source filed them. Unless noted, the call rests on the fitted dose curve; in most records, active means well fitted curve in the direction sought with a large enough effect in the repeat runs; inconclusive means weak or mixed curves; inactive means no such curve, though single readings can be large; an effect the other way counts as inactive or inconclusive.
How the values were obtained:
[1] = qHTS assay to identify small molecule agonists of the hypoxia (HIF-1) signaling pathway - cell viability counter screen (AID 1224844; calls by dose curve; further: nearly all actives have a fitted effect of over 50% in size; further: potency means the concentration at half of the fitted maximal effect)
Method in brief: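 Viability counter screen: HRE-bla ME-180 cells plated 5 hrs before compound addition, treated 17 hrs at 37C and 5% CO2, then CellTiter-Glo added after the FRET reporter read; luminescence after 30 min.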

[2] = qHTS assay to identify small molecule agonists of H2AX (AID 1224845; active means well fitted activation curve with a large enough effect in the signal ratio in the repeat runs, not every such curve was filed as active; the % refers to the signal ratio; further: potency means the concentration at half of the fitted maximal effect)
Method in brief: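 Wild-type CHO-K1 cells plated overnight, then exposed 3 hr at 37C to compounds at 15 concentrations (0.76% DMSO). Lysed, then HTRF anti-pH2AX(S139)-cryptate/anti-H2AX-d2 detection after 24 hr at room temperature; emissions 665 and 620 nm.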

[3] = qHTS assay to identify small molecule agonists of H2AX - cell viability counter screen (AID 1224847; calls by dose curve; further: nearly all actives have a fitted effect of over 30% in size; further: potency means the concentration at half of the fitted maximal effect)
Method in brief: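 Counter-screen for viability: CellTiter-Glo ATP luminescence read after 3 h compound treatment (15-point titration, 0.76% DMSO final) of CHO-K1 cells at 37C, with 30 min room-temperature reagent incubation.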

[4] = qHTS assay to identify small molecule antagonists of the estrogen related receptor (ERR) signaling pathway from Tox21 library (AID 1224848); further: nearly all actives have a fitted effect of over 50% in size; further: potency means the concentration at half of the fitted maximal effect
Method in brief: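 Tox21 10K compounds in DMSO tested for ERR pathway antagonism in NTP's ERR cell line; 18 h, 37 C exposure; ONE-Glo luminescence.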

[5] = qHTS assay to identify small molecule agonists of the estrogen related receptor (ERR) signaling pathway from Tox21 library (AID 1224849; calls by dose curve; further: nearly all actives have a fitted effect of over 15% in size); details: ERR reporter cell line, ONE-Glo luciferase, 18 h
Method in brief: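 Quantitative HTS in agonist format: NTP ERR cell line, compounds transferred in DMSO after 6 h plating, 18 h incubation at 37 C, ONE-Glo luminescence endpoint.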

[6] = qHTS RealTime-Glo MT Cell Viability Assay in HepG2 cells - 24 hour (AID 1224867); further: nearly all actives have a fitted effect of over 50% in size; further: potency means the concentration at half of the fitted maximal effect
Method in brief: (§1)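 HepG2 suspension premixed with RealTime-Glo reagents is plated at 600 cells per well and left 5 h at 37 C/5% CO2. Compounds in DMSO then go in, and bioluminescence reflecting viable cell number is recorded over 40 h.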

[7] = qHTS RealTime-Glo MT Cell Viability Assay in HEK293 cells - 32 hour (AID 1224868); further: nearly all actives have a fitted effect of over 50% in size; further: potency means the concentration at half of the fitted maximal effect
Method in brief: (§2)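 Reads taken at 0, 8, 16, 24, 32 and 40 h from the same wells. HEK293 cells (600/well) carried RealTime-Glo reagents from seeding, with compound added after a 5 h settle at 37 C.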

[8] = qHTS RealTime-Glo MT Cell Viability Assay in HepG2 cells - 40 hour (AID 1224870); further: nearly all actives have a fitted effect of over 50% in size; further: potency means the concentration at half of the fitted maximal effect
Method in brief: (§3)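 HepG2 cells mixed with RealTime-Glo MT reagents (NanoLuc plus cell-permeant prosubstrate) were seeded at 600 cells/well, incubated 5 h at 37 C/5% CO2, then pinned with compounds in DMSO; nonlytic luminescence tracked viability during 40 h treatment.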

[9] = A CellTox Green Cytotoxicity Assay to monitor cytotoxicity in HEK293 cells - 40 hour (AID 1224871); further: nearly all actives have a fitted effect of over 45% in size; further: potency means the concentration at half of the fitted maximal effect
Method in brief: (§4)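 Dead-cell fluorescence measured kinetically: asymmetric cyanine dye, HEK293, 600 cells/well, 5 h settle, 23 nL cpd/DMSO, 37 C, reads 0–40 h every 8 h.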

[10] = qHTS RealTime-Glo MT Cell Viability Assay in HEK293 cells - 16 hour (AID 1224872); further: nearly all actives have a fitted effect of over 50% in size; further: potency means the concentration at half of the fitted maximal effect
Method in brief: as §2

[11] = qHTS RealTime-Glo MT Cell Viability Assay in HepG2 cells - 8 hour (AID 1224873); further: nearly all actives have a fitted effect of over 55% in size; further: potency means the concentration at half of the fitted maximal effect
Method in brief: as §3

[12] = qHTS RealTime-Glo MT Cell Viability Assay in HEK293 cells - 40 hour (AID 1224874); details: RealTime-Glo luminescence; max response: stronger effect = lower value; further: nearly all actives have a fitted effect of over 50% in size; further: potency means the concentration at half of the fitted maximal effect
Method in brief: (§5)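 600 HEK293 cells per well, dispensed already mixed with RealTime-Glo MT reagents. Compound dosing came 5 h later. The same wells were read for luminescence at 0, 8, 16, 24, 32 and 40 h of exposure at 37 C.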

[13] = A CellTox Green Cytotoxicity Assay to monitor cytotoxicity in HEK293 cells - 24 hour (AID 1224875); further: nearly all actives have a fitted effect of over 45% in size; further: potency means the concentration at half of the fitted maximal effect
Method in brief: as §4

[14] = A CellTox Green Cytotoxicity Assay to monitor cytotoxicity in HepG2 cells - 16 hour (AID 1224876); further: nearly all actives have a fitted effect of over 45% in size; further: potency means the concentration at half of the fitted maximal effect
Method in brief: (§6)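 First, HepG2 cells (600/well) mixed with reagent were plated; second, after 5 h at 37 C they received compounds via pintool; third, fluorescence was measured at 0 h through 40 h at 8 h intervals.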

[15] = qHTS RealTime-Glo MT Cell Viability Assay in HepG2 cells - 32 hour (AID 1224877); further: nearly all actives have a fitted effect of over 55% in size; further: potency means the concentration at half of the fitted maximal effect
Method in brief: as §1

[16] = A CellTox Green Cytotoxicity Assay to monitor cytotoxicity in HepG2 cells - 24 hour (AID 1224878); further: nearly all actives have a fitted effect of over 45% in size; further: potency means the concentration at half of the fitted maximal effect
Method in brief: as §6

[17] = A CellTox Green Cytotoxicity Assay to monitor cytotoxicity in HepG2 cells - 40 hour (AID 1224879); further: nearly all actives have a fitted effect of over 40% in size; further: potency means the concentration at half of the fitted maximal effect
Method in brief: as §6

[18] = A CellTox Green Cytotoxicity Assay to monitor cytotoxicity in HEK293 cells - 0 hour (AID 1224869); further: nearly all actives have a fitted effect of over 50% in size
Method in brief: as §4

[19] = qHTS RealTime-Glo MT Cell Viability Assay in HEK293 cells - 0 hour (AID 1224880)
Method in brief: as §5

[20] = qHTS assay to identify small molecule agonists of the hypoxia (HIF-1) signaling pathway (AID 1224846; active means well fitted activation curve with a large enough effect in the signal ratio in the repeat runs, not every such curve was filed as active; the % refers to the signal ratio)
Method in brief: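 Agonist mode reporter screen. ME-180 cells stably expressing bla under HRE control received test compounds in DMSO for 17 hrs (37C, 5% CO2), and beta-lactamase activity was then detected with the CCF4-AM FRET substrate.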

CCCCC1(COC(=O)CCC(=O)O)C(=O)N(c2ccccc2)N(c2ccccc2)C1=O
Potency [1]: inactive
Potency [2]: inactive
Potency [3]: inactive
Potency [4]: inactive
activity change, positive = activation ([5]; at 42.5 µM (top of the series)): -6.77% (inactive)
activity change, positive = activation ([5]; at 92.4 µM (top of the series)): 3.58% (inactive) and -11.1% (inactive)
Potency [6]: inactive
Potency [7]: inactive
Potency [8]: inactive
Potency [9]: inactive
Potency [10]: inactive
Potency [11]: inactive
max response [12]: 0.752% (inactive) and 12.4% (inactive) and 1.85% (inactive)
Potency [13]: inactive
Potency [14]: inactive
Potency [15]: inactive
Potency [16]: inactive
Potency [17]: inactive

CC(C)C(=O)Nc1ccc([N+](=O)[O-])c(C(F)(F)F)c1
Potency [1]: inactive
Potency [2]: inactive
Potency [3]: 104 µM (active) and inactive
Potency [4]: 25 µM (active) and 27.3 µM (active) and 13.3 µM (active)
activity change, positive = activation ([5]; at 42.5 µM (top of the series)): -30.7% (inactive)
activity change, positive = activation ([5]; at 92.4 µM (top of the series)): -65.7% (inactive) and -58.2% (inactive)
Potency [6]: inactive
Potency [7]: 12.6 µM (active) and 19.5 µM (active) and 9.52 µM (active)
Potency [8]: inactive
Potency [9]: inactive
Potency [10]: 20 µM (active) and 19.5 µM (active) and 10.7 µM (active)
Potency [11]: inactive
Potency [12]: 11.3 µM (active) and 21.9 µM (active) and 9.52 µM (active)
Potency [13]: inactive
Potency [14]: inactive
Potency [15]: inactive
Potency [16]: inactive
Potency [17]: inactive

O=c1[nH]cc(F)c(=O)[nH]1
Potency [1]: 10.1 µM (active) and inactive
Potency [2]: inactive
Potency [3]: inactive
Potency [6]: inactive
Potency [7]: inactive
Potency [18]: inactive
Potency [8]: inactive
Potency [9]: 50.8 µM (active) and inactive
Potency [10]: inactive
Potency [11]: inactive
max response [12]: -1.84% (inactive) and 1.38% (inactive)
Potency [13]: inactive
Potency [14]: inactive
Potency [15]: inactive
Potency [16]: inactive
Potency [17]: 45.3 µM (active) and inactive
Potency [19]: inactive

CCCCC(CC)C(=O)O (stereo not drawn)
Potency [1]: inactive
Potency [2]: inactive
outcome [20]: inactive
Potency [3]: inactive
Potency [6]: inactive
Potency [7]: inactive
Potency [8]: inactive
Potency [9]: inactive
Potency [10]: inactive
Potency [11]: inactive
Potency [13]: inactive
Potency [14]: inactive
Potency [15]: inactive
Potency [16]: inactive
Potency [17]: inactive
Potency [19]: inactive

Cc1ccc(S(=O)(=O)O)cc1
Potency [1]: inactive
Potency [2]: inactive
outcome [20]: inactive
Potency [3]: inactive
Potency [6]: inactive
Potency [7]: inactive
Potency [8]: inactive
Potency [9]: inactive
Potency [10]: inactive
Potency [11]: inactive
max response [12]: 2.66% (inactive) and 6.16% (inactive) and 6.13% (inactive)
Potency [13]: inactive
Potency [14]: inactive
Potency [15]: inactive
Potency [16]: inactive
Potency [17]: inactive
Potency [19]: inactive

Nc1c2c(nc3ccccc13)CCCC2
Potency [1]: inactive
Potency [2]: inactive
Potency [3]: inactive
Potency [4]: 61.1 µM (active) and 54.5 µM (active) and inactive
activity change, positive = activation ([5]; at 42.5 µM (top of the series)): -6.1% (inactive)
activity change, positive = activation ([5]; at 92.4 µM (top of the series)): -44% (inactive) and -30.5% (inactive)
Potency [6]: inactive
Potency [7]: inactive
Potency [18]: inactive
Potency [8]: inactive
Potency [9]: inactive
Potency [10]: inactive
Potency [11]: inactive
max response [12]: -28% (inactive) and -11.6% (inactive) and 18.3% (inactive)
Potency [13]: inactive
Potency [14]: inactive
Potency [15]: inactive
Potency [16]: inactive
Potency [17]: inactive

CCCC[P+](CCCC)(CCCC)CCCC
Potency [1]: inactive
Potency [2]: inactive
outcome [20]: inactive
Potency [3]: inactive
Potency [6]: inactive
Potency [7]: 19.4 µM (active) and 15.8 µM (active) and 3.89 µM (active)
Potency [8]: inactive
Potency [9]: inactive
Potency [10]: 21.8 µM (active)
Potency [11]: inactive
Potency [12]: 21.8 µM (active) and 17.7 µM (active) and 4.36 µM (active)
Potency [13]: inactive
Potency [14]: inactive
Potency [15]: inactive
Potency [16]: inactive
Potency [17]: inactive
Potency [19]: inactive

CCCCCCCCCCCCCCCC[N+](C)(C)Cc1ccccc1
Potency [1]: inactive and 44.4 µM (active)
Potency [2]: inactive
Potency [3]: 117 µM (active) and 45.8 µM (active) and 49.2 µM (active)
Potency [4]: 11.2 µM (active) and 11.1 µM (active) and 11.9 µM (active)
activity change, positive = activation ([5]; at 42.5 µM (top of the series)): -56.4% (inactive)
activity change, positive = activation ([5]; at 92.4 µM (top of the series)): -78.7% (inactive) and -80.7% (inactive)
Potency [6]: 22.6 µM (active) and 15.8 µM (active) and 10.7 µM (active)
Potency [7]: 7.14 µM (active) and 11.2 µM (active) and 3.38 µM (active)
Potency [18]: inactive
Potency [8]: 14.2 µM (active) and 12.5 µM (active) and 8.49 µM (active)
Potency [9]: 50.5 µM (active) and 39.6 µM (active) and 23.9 µM (active)
Potency [10]: 25.3 µM (active) and 28 µM (active)
Potency [11]: 63.6 µM (active) and 39.6 µM (active) and 23.9 µM (active)
Potency [12]: 4.5 µM (active) and 7.9 µM (active) and 3.01 µM (active)
Potency [13]: 50.5 µM (active) and 31.4 µM (active) and 21.3 µM (active)
Potency [14]: 50.5 µM (active) and 19.8 µM (active) and 23.9 µM (active)
Potency [15]: 16 µM (active) and 14 µM (active) and 9.52 µM (active)
Potency [16]: 25.3 µM (active) and 17.7 µM (active) and 19 µM (active)
Potency [17]: 20.1 µM (active) and 14 µM (active) and 10.7 µM (active)

CCc1nc(N)nc(N)c1-c1ccc(Cl)cc1
Potency [1]: inactive
Potency [2]: 22.9 µM (active)
Potency [3]: inactive and 8.98 µM (active) and 12.4 µM (active)
Potency [6]: inactive
Potency [7]: 3.52 µM (active) and 12.3 µM (active)
Potency [18]: inactive
Potency [8]: inactive
Potency [9]: inactive
Potency [10]: inactive
Potency [11]: inactive
Potency [12]: 3.52 µM (active) and 12.3 µM (active) and 5.35 µM (active)
Potency [13]: inactive
Potency [14]: inactive
Potency [15]: inactive
Potency [16]: inactive
Potency [17]: inactive
Potency [19]: inactive
